About 79,000 compounds went through this panel and 15% of them were active in at least one assay; those are over-represented in the sample as a whole. Unmarked numbers belong to inactive results. Active and inactive are the calls of the source. Rule as the data show it: active = growth inhibition above about 70%; inactive = the rest.
Legend:
[1] = NCI Yeast Anticancer Drug Screen. Data for the rad50 strain (AID 155);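 also: 0% = growth of vehicle-only cultures of the same strain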; settings: S. cerevisiae rad50 strain growth inhibition, hits give high values
Procedure, shortened: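 Inhibition values express reduced yeast growth in compound-treated cultures relative to vehicle-treated controls.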

[2] = NCI Yeast Anticancer Drug Screen. Data for the mec2-1 strain (AID 157); settings: S. cerevisiae mec2-1 strain, hits give high values
Procedure, shortened: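 Readout is yeast growth inhibition, normalised to vehicle-treated controls, in the mec2-1 strain exposed to compound.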

[3] = NCI Yeast Anticancer Drug Screen. Data for the sgs1 mgt1 strain (AID 161);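 also: 0% = growth of cultures given vehicle only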; settings: S. cerevisiae sgs1 mgt1 strain, hits give high values
Procedure, shortened: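 Percent growth inhibition was derived by comparing compound-exposed mutant yeast with vehicle-exposed cultures. The strain carries alterations in DNA damage repair.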

[4] = NCI Yeast Anticancer Drug Screen. Data for the cln2 rad14 strain (AID 165);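 also: 0% = growth equal to vehicle treated cultures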; settings: S. cerevisiae cln2 rad14 strain, hits give high values
Procedure, shortened: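 Relative to vehicle controls, growth inhibition of compound-treated cln2 rad14 yeast was recorded.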

[5] = NCI Yeast Anticancer Drug Screen. Data for the bub3 strain (AID 167); settings: S. cerevisiae bub3 mutant strain, hits give high values
Procedure, shortened: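 Steps: expose the mutant yeast strain to compound; grow alongside vehicle-treated cultures; measure growth; express inhibition against the vehicle cultures.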

[6] = NCI Yeast Anticancer Drug Screen. Data for the mlh1 rad18 strain (AID 175); settings: S. cerevisiae mlh1 rad18 strain growth inhibition, hits give high values
Procedure, shortened: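 Test agents were incubated with a yeast strain of defined genotype (DNA damage repair defect). Inhibition of growth was derived by comparison with vehicle-exposed cultures.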

[7] = at 5.0 µM (retest, dose inferred, filed as 0.5)
[8] = at 50.0 µM (retest, dose inferred, filed as 5.0)

Structure (SMILES) | growth inhibition [1, 7] [%] | growth inhibition [1, 8] | growth inhibition ([1]; at 50.0 µM) | growth inhibition [2, 7] [%] | growth inhibition [2, 8] | growth inhibition ([2]; at 50.0 µM) | growth inhibition [3, 7] [%] | growth inhibition [3, 8] | growth inhibition ([3]; at 50.0 µM) | growth inhibition [4, 7] [%] | growth inhibition [4, 8] | growth inhibition ([4]; at 50.0 µM) | growth inhibition [5, 7] [%] | growth inhibition [5, 8] | growth inhibition ([5]; at 50.0 µM) | growth inhibition [6, 7] [%] | growth inhibition [6, 8] | growth inhibition ([6]; at 50.0 µM)
COC(C(=O)C1=C2Oc3c4c(cc(O)c3C(=O)C2C2=C(CCCC2)C1=O)OC(C)(C)C=C4)C(C)CCC=C(C)C (configuration not stated) | 6 | 90% (active) | 74.2% (active) | -1 | 90% (active) | 79% (active) | 3 | 90% (active) | 78.5% (active) | -5 | 90% (active) | 80.9% (active) | 4 | 92% (active) | 78% (active) | 4 | 92% (active) | 80.2% (active)
CC(=O)C1=C(C)O/C(=C/c2ccc(Cl)cc2)C1=O | 27 | 94% (active) | 49.5% | 28 | 99% (active) | 32% | 34 | 99% (active) | 85.7% (active) | 34 | 90% (active) | 79% (active) | 31 | 99% (active) | 83.2% (active) | 34 | 98% (active) | 91.8% (active)
CC(C)C(CC(C)(C)C)OC(=O)Nc1cccc2ccccc12 (configuration not stated) | 0 | 96% (active) | 13.1% | -1 | 98% (active) | 26.4% | 0 | 97% (active) | 61.8% | -17 | 95% (active) | 6.15% | 11 | 96% (active) | 61.1% | -3 | 97% (active) | 58.1%
O=S(=O)(c1ccccc1)C1CN=NC1c1ccccc1 (configuration not stated) | 4 | 79% (active) | 84.2% (active) | -16 | 97% (active) | 97.7% (active) | -7 | 98% (active) | 73.6% (active) | -2 | 69% | 93.5% (active) | 6 | 98% (active) | 87.8% (active) | 30 | 97% (active) | 97% (active)
O=C(OCc1ccccc1CN1CCOCC1)c1ccc(Br)cc1 | -30 | 29% | 77.3% (active) | -2 | -2% | 74.5% (active) | -2 | 77% (active) | 93.7% (active) | -1 | -7% | 51.9% | 2 | 41% | 92.1% (active) | 4 | 36% | 76.1% (active)
COc1ccc2c(C(=O)c3ccccc3)c3[n+](cc2c1OC)CCc1cc2c(cc1-3)OCO2 | -1 | 38% | 65.7% | -21 | 22% | 53.6% | -4 | 20% | 52.1% | -4 | 21% | 30.1% | -4 | 24% | 50.3% | -2 | 24% | 75.5% (active)
Cc1ccc(-c2oc(C=Nc3ccccc3)c([N+](=O)[O-])c2-c2ccc(C)cc2)cc1 | 11 | 72% (active) | 73.3% (active) | 13 | 70% (active) | 64.5% | 26 | 73% (active) | 70.9% (active) | 36 | 74% (active) | 42.2% | 46 | 95% (active) | 41.7% | 52 | 91% (active) | 75.8% (active)
COCCn1cc(F)c(=O)[nH]c1=O | 15 | 16% | -8.7% | 0 | 2% | -2.25% | 3 | 47% | 33.2% | 6 | 8% | 46.3% | 8 | 5% | -20.6% | 9 | 20% | -5.45%
CC(C)(C)C1=CC(N2CCCCC2)(C(C)(C)C)C=C(C(C)(C)C)C1=O | 0 | 55% | 93.8% (active) | -2 | 64% | 91.8% (active) | 3 | 77% (active) | 95.3% (active) | -3 | 30% | 65.3% | -6 | 35% | 81.2% (active) | 0 | 73% (active) | 94.8% (active)
